Test in all cases: DAPPL (digital affinity profiling via proximity ligation, sequencing); 10 mM Tris-HCl pH 7.5, 50 mM NaCl, 1 mM DTT, 4% glycerol, room temperature, 30 min; GST-TFs on glutathione beads, 16-mer random dsDNA library, 0.1% formaldehyde crosslink after washing; high values mean tight binding
Holding throughout (settings): protein: recombinant; tags: N-terminal GST; dsDNA, one strand shown

The target in one test is T1, FLI1 (Homo sapiens, UniProt Q01543 1-452).
T1 sequence: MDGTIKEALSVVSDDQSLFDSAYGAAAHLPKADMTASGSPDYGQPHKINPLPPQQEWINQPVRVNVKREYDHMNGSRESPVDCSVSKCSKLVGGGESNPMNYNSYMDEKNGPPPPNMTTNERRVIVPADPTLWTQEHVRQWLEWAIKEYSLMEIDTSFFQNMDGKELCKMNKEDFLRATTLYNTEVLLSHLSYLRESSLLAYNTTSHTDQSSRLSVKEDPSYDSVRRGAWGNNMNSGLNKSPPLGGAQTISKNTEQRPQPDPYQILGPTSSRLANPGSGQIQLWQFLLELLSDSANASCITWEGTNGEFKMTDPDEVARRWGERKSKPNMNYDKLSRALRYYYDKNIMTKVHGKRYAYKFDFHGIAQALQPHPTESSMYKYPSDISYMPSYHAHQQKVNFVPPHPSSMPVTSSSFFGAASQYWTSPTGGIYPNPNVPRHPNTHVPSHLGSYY
Summed up: (§1)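 Human transcription factors were made in yeast as GST fusions, captured on glutathione beads and barcoded with DNA. With a tag-only sample included, the pool was incubated with 200 nmole of a random double-stranded 16-mer DNA library in Tris/NaCl/DTT/glycerol buffer at room temperature for 30 min, then crosslinked with 0.1% formaldehyde after washing, ligated by proximity, amplified and sequenced. For binding signal, each hexamer's read frequency for a factor is divided by its frequency for the tag-only sample.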

The next test addresses T2, EHF (Homo sapiens, UniProt Q9NZC4 1-300).
T2 sequence: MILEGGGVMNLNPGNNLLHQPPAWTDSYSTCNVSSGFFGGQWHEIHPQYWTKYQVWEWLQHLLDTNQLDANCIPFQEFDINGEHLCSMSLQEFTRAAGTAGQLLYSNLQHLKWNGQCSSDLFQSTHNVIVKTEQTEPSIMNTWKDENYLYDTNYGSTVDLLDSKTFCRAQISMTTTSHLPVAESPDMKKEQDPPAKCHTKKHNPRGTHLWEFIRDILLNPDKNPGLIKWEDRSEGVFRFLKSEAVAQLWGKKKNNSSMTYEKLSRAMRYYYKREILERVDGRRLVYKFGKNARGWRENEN
Summed up: as §1

For a further test, the target named is T3, ELK3 (Homo sapiens, UniProt P41970 1-407).
T3 sequence: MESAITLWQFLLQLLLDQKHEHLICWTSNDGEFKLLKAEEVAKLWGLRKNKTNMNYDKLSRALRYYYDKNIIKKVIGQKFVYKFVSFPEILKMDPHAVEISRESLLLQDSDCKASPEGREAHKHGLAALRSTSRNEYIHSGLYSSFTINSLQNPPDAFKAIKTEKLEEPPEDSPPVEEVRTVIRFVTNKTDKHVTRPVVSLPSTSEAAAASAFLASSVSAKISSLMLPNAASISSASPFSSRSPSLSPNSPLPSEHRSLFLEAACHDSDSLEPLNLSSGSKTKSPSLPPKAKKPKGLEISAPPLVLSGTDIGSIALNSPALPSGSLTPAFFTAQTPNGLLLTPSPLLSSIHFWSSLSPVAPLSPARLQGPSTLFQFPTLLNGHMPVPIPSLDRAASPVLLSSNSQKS
The essentials: as §1

For a further test, the target named is T4, SPIC (Homo sapiens, UniProt Q8N5J4 1-248).
T4 sequence: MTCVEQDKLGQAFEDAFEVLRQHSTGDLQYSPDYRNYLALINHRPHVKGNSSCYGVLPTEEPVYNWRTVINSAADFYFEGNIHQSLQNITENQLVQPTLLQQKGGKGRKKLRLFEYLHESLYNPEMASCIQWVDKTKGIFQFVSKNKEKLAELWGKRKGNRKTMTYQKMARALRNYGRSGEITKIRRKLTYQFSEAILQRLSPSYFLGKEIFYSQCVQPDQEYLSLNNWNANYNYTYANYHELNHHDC
The essentials:
as §1

The target in the next test is T5, ELK4 (Homo sapiens, UniProt P28324-2 1-405).
T5 sequence: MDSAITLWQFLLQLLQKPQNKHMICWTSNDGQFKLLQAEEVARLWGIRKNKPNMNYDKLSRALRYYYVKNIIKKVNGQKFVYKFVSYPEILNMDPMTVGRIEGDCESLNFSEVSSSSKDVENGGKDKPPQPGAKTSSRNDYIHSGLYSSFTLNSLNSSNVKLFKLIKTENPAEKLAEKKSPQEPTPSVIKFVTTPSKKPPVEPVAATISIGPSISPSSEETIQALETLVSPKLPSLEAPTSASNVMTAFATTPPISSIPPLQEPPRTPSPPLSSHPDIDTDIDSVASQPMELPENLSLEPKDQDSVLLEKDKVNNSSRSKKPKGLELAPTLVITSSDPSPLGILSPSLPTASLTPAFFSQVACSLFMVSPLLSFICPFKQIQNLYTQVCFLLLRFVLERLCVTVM
The essentials:
as §1

For a further test, the target named is T6, ETV2 (Homo sapiens, UniProt O00321 1-342).
T6 sequence: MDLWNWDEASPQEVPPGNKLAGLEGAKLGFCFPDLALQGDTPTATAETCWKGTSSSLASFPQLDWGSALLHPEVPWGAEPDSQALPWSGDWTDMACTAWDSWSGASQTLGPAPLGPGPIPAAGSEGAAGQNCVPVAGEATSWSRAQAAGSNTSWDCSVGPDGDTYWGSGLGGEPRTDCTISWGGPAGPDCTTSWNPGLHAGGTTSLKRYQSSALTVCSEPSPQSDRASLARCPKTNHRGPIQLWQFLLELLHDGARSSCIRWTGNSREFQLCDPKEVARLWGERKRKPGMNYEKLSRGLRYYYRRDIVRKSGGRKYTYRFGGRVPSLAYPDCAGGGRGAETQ
The essentials: as §1

Another test concerns the target T7, ETV3 (Homo sapiens, UniProt P41162-2 1-143).
T7 sequence: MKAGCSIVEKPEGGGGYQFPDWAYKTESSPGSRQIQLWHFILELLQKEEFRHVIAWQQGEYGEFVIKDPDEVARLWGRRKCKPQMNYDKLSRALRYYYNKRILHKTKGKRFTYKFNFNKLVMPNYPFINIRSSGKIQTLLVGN
Summed up: as §1

A further test deals with ETV6 (Homo sapiens, UniProt P41212 1-452). The essentials:
as §1

Another test concerns the target ELF1 (Homo sapiens, UniProt P32519 1-619). Summed up:
as §1

The target in the next test is SPIB (Homo sapiens, UniProt Q01892 1-262). The essentials: as §1
The next test concerns the target T8, ELF3 (Homo sapiens, UniProt P78545 1-371).
T8 sequence: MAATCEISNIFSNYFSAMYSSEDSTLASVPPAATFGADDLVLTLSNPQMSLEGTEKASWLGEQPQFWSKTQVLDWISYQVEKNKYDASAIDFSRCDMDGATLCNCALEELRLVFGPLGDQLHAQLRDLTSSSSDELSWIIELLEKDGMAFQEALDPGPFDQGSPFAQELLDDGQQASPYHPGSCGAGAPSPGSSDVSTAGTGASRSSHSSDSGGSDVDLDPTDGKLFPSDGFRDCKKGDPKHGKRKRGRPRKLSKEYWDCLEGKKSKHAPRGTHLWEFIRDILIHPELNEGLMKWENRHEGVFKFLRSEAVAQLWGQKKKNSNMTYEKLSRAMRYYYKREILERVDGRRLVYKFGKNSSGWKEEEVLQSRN
The essentials: as §1

The next test addresses ETV1 (Homo sapiens, UniProt P50549 1-477). The essentials: as §1
The target of the next test is T9, GABPA (Homo sapiens, UniProt Q06546 1-454).
T9 sequence: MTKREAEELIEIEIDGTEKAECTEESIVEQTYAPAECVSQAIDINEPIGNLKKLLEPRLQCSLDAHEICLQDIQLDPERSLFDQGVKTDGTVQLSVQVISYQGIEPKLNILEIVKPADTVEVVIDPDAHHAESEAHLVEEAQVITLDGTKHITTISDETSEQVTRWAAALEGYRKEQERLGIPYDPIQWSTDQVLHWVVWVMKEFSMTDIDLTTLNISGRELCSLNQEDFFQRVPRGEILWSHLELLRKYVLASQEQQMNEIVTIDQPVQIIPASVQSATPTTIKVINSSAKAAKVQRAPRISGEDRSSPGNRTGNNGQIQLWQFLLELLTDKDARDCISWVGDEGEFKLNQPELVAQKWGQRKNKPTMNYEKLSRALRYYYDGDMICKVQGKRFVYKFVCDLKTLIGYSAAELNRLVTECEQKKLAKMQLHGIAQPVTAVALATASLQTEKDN
Summed up:
as §1

In another test the target is ELF4 (Homo sapiens, UniProt Q99607 1-663). Summed up:
as §1

The target of another test is T10, ETV3L (Homo sapiens, UniProt Q6ZN32 1-361).
T10 sequence: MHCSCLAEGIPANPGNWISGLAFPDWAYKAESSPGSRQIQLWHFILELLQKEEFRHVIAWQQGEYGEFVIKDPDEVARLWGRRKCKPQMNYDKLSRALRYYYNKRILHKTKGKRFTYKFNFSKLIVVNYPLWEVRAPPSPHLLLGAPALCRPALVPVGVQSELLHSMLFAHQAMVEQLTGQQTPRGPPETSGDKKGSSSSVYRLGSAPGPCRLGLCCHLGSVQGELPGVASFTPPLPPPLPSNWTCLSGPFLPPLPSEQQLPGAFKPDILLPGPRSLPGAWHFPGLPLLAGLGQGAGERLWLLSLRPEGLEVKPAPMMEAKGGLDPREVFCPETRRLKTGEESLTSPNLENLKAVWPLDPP
Summed up: as §1

In another test the target is T11, ETS2 (Homo sapiens, UniProt P15036 1-469).
T11 sequence: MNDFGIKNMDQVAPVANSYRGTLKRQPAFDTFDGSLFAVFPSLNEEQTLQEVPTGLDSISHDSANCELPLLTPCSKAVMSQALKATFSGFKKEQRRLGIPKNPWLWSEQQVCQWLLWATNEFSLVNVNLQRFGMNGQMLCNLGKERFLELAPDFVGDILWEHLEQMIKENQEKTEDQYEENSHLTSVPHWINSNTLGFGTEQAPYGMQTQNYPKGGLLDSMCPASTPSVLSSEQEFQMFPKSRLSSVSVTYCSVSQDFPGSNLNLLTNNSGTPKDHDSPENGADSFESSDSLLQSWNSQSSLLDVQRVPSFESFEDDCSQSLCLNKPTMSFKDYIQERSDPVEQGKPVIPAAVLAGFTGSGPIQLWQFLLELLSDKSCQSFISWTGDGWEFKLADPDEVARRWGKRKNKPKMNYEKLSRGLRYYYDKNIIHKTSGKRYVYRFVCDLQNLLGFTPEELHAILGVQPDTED
Summed up: as §1

The text below walks through data of PMC7862700, “An all-to-all approach to the identification of sequence-specific readers for epigenetic DNA modifications on cytosine”.

Sequence of ETV1 (P50549 whole entry): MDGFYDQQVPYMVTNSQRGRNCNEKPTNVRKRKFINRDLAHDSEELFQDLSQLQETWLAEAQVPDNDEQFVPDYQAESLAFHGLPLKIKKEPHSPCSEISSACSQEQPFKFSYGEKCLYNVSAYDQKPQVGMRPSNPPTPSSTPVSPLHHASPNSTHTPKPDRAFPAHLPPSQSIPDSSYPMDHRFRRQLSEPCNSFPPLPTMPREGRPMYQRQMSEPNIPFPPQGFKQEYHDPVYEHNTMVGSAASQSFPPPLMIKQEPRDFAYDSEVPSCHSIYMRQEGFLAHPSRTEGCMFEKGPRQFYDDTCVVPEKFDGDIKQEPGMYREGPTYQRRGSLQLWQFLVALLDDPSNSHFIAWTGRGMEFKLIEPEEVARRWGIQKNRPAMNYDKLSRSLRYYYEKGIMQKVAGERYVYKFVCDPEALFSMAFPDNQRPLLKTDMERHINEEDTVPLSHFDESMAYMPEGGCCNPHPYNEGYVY
Sequence of ETV6 (P41212 whole entry): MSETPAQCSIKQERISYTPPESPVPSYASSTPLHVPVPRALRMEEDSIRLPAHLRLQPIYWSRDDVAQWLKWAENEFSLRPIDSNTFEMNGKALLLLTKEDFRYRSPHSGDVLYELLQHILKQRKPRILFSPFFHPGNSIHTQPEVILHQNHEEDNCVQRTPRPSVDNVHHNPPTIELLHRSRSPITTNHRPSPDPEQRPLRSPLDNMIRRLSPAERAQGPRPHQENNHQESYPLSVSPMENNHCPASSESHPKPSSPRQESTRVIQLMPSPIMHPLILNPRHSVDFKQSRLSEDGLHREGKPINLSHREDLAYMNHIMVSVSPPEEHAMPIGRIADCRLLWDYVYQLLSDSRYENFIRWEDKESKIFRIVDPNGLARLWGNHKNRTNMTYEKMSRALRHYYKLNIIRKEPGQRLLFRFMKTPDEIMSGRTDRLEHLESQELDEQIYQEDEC
Sequence of ELF4 (Q99607 whole entry): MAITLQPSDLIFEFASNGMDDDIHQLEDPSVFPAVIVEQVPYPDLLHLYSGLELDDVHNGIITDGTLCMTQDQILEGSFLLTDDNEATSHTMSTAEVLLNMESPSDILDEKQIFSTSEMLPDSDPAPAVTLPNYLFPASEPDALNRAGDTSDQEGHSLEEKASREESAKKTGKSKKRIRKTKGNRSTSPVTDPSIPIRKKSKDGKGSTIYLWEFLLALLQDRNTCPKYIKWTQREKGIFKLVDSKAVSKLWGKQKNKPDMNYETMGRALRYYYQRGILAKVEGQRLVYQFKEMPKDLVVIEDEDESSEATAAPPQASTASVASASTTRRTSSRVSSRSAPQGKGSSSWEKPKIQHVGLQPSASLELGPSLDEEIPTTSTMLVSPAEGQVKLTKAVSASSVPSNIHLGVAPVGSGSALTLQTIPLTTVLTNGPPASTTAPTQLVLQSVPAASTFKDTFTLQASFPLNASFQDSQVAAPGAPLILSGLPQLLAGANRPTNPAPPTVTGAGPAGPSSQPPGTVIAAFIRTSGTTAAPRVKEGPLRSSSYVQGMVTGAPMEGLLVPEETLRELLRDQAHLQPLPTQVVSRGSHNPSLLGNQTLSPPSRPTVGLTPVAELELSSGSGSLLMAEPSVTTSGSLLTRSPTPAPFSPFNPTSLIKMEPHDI
Sequence of SPIB (Q01892 whole entry): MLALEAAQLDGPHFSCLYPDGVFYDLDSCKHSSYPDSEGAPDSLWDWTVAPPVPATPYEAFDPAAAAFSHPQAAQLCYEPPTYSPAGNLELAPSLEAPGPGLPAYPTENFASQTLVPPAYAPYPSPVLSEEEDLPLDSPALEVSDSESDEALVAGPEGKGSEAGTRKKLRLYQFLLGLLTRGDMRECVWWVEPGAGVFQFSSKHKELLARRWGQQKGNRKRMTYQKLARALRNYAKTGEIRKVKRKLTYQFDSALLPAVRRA
Sequence of ELF1 (P32519 whole entry): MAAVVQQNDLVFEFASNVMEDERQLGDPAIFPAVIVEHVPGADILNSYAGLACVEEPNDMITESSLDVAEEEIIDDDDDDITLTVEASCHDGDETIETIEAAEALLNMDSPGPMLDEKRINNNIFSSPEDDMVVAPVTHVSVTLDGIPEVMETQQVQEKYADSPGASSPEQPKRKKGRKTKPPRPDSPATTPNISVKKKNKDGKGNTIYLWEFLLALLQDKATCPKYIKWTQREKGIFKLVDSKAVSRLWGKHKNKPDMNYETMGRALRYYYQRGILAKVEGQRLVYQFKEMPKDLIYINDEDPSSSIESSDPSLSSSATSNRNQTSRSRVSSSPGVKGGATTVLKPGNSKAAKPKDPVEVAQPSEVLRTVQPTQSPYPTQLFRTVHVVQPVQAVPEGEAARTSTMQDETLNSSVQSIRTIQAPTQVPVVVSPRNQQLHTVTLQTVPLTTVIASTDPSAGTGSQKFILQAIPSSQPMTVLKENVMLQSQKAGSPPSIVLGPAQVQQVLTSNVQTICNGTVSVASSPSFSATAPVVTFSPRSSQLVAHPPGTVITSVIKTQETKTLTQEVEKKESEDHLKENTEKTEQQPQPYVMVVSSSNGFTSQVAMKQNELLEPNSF

With GTGGCA, the binding signal with FLI1 was 1.05 fold enrichment (6-mer frequency, TF over GST control); with EHF, 1.03 fold enrichment (6-mer frequency, TF over GST control); with ELK3, 1.04 fold enrichment (6-mer frequency, TF over GST control); with SPIC, 1.04 fold enrichment (6-mer frequency, TF over GST control); in the test with ELK4 it was 1.04 fold enrichment (6-mer frequency, TF over GST control); with ETV2, 1.07 fold enrichment (6-mer frequency, TF over GST control). For the same sequence, the binding signal was 1 fold enrichment (6-mer frequency, TF over GST control) with ETV3 and 1.05 fold enrichment (6-mer frequency, TF over GST control) in the test with ETV6.
Consider CTTGAG, for which the binding signal is 1.08 fold enrichment (6-mer frequency, TF over GST control) in the test with FLI1; 1.12 fold enrichment (6-mer frequency, TF over GST control) with SPIC; 1.05 fold enrichment (6-mer frequency, TF over GST control) with ELK4.
Turning to ACTGTC, the binding signal with FLI1 is 1.02 fold enrichment (6-mer frequency, TF over GST control); with ELF1, 1.01 fold enrichment (6-mer frequency, TF over GST control); in the test with SPIB, 1.05 fold enrichment (6-mer frequency, TF over GST control); with SPIC, 1.09 fold enrichment (6-mer frequency, TF over GST control); with ELK4, 1 fold enrichment (6-mer frequency, TF over GST control); in the test with ETV2, 1.1 fold enrichment (6-mer frequency, TF over GST control). In addition, the binding signal is 1.01 fold enrichment (6-mer frequency, TF over GST control) with ELF3 and 1 fold enrichment (6-mer frequency, TF over GST control) in the test with ETV1.
As to GACGAC, the binding signal was 1.01 fold enrichment (6-mer frequency, TF over GST control) in the test with FLI1; 1.05 fold enrichment (6-mer frequency, TF over GST control) in the test with GABPA; 1.06 fold enrichment (6-mer frequency, TF over GST control) with EHF; 1.03 fold enrichment (6-mer frequency, TF over GST control) with ELK3; 1.03 fold enrichment (6-mer frequency, TF over GST control) with ELF4; 1.06 fold enrichment (6-mer frequency, TF over GST control) with ELF3. The binding signal was 1.02 fold enrichment (6-mer frequency, TF over GST control) in the test with ETV1; 1.03 fold enrichment (6-mer frequency, TF over GST control) in the test with ETV3L; 1.02 fold enrichment (6-mer frequency, TF over GST control) with ETS2; 1.08 fold enrichment (6-mer frequency, TF over GST control) in the test with ETV6.
